Screens (PubChem)
Pf Dd2 growth – blocks in vitro growth of P. falciparum Dd2. P. falciparum Dd2 growth, SYBR Green, 72 h. Potency, µM (titrated, usually from 28.9 µM), for the others: at the top dose activity, negative = inhibition, usual class: inhibitors. 120,000 tested, 4.3% active. AID 1347417; active = well fitted inhibition curve with a large enough effect;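 note: plate controls were DMSO vehicle for no effect and reference drug for full effect; nearly all actives have a fitted effect of over 65% in size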
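Infected erythrocytes (Dd2, 0.3% parasitemia, 2.5% hematocrit final) are added to compound in RPMI-1640/Albumax II medium, grown 72 h at 37C in low oxygen, then lysed with saponin/Triton-X containing SYBR Green and read by fluorescence.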
* hit, by the source's call; i = inactive; [ ] = another dose, or the depositor's remark. Only a selection was taken, and hits are over-represented in it overall. Potency is the fitted concentration of half-maximal effect.

SMILES | Pf Dd2 growth
O=C(O)CN1CCC[C@]2(C(=O)O)CN(Cc3cccc(O)c3)CC[C@@H]12 | -5%
COCCn1c(COc2c(C)nc(C)nc2C)nnc1C1CC(N)C1 (centres undefined) | -19%
Cc1nc(CN2CCN(CC3(O)CCNC3)CC2)cs1 (centres undefined) | 7%
COCCN(CCOC)S(=O)(=O)c1ccc(C(=O)Nc2sc3c(c2C(N)=O)CCCC3)cc1 | 8%
O=C(Cc1ccncc1)N1CCC(N2C(=O)C3(CCCCC3)C2c2ccccc2)CC1 (centres undefined) | i
CCC(=O)N1CCC2(CC1)OCC(C(=O)NCC(C)C)N2C(=O)c1cccc(OC)c1 (centres undefined) | 9%
COc1ccccc1CN1Cc2[nH]cnc2C[C@H]1c1nc(-c2cccc(C)c2)no1 | 13µM*
FC(F)(F)c1ccc(-c2noc([C@@H]3Cc4nc[nH]c4CN3Cc3cc4ccccc4o3)n2)cc1 | 8.9µM*
COCCN1C(=O)[C@H]2CN(Cc3cc(OC)ccc3OC)C[C@H]2C1=O | -6%
Cc1noc(C)c1CN[C@@H]1C[C@H](CO)[C@@H](O)[C@H]1O | 10%[44.1 µM]
CCCN1CCCCC12Cc1ccccc1CN(C(=O)CCCC(=O)O)C2 (centres undefined) | 5%
CC[C@H]1CN(C(=O)Nc2cccc(OC)c2)CC[C@H]1CC(=O)NCc1cccnc1 | 1%[44.1 µM]
O=S(=O)(NCC1(COc2ccc(C(F)(F)F)cn2)C[C@@H](O)[C@@H](O)C1)c1ccc(F)cc1 (some centres undefined) | i
O=C(CSc1nnc(-c2ccc([N+](=O)[O-])cc2)o1)Nc1ccccc1 | 12%
COc1ccccc1C(=O)Nc1ccc2ncnc(N3CCCCC3)c2c1 | i
Cc1ccc(NCc2cccn2-c2nnc(N3CCC(C(=O)NCc4ccc(OC(C)C)cc4)CC3)s2)cc1 | -28%
CNC(=O)N1CCC(C2CCN(C(=O)c3cnn(C)c3)C2)CC1 (centres undefined) | -2%
c1cncc(-c2nc3c(c(NCc4ccccc4-n4ccnc4)n2)CNC3)c1 | i
COc1ccc(-n2ncc(C(=O)N3CCN(C(=O)c4ccco4)CC3)c2C2CCN(C(=O)OC(C)(C)C)CC2)cc1 | 38%
Cc1ccccc1-n1nnnc1C(c1ccccc1)N(C)C(=O)c1cn[nH]n1 (centres undefined) | -16%
CC(=O)N1CC2(Cc3ccccc31)CN(C(=O)C1CCCC1)C2 | -23%[44.1 µM]
CC(C)(C)OC(=O)N1CC(NCc2ccc(-c3ccc(OC(F)(F)F)cc3)cc2)C1 | 10µM*
O=c1[nH]c(N2CCOCC2)nc2c1CCN(Cc1cc(F)cc(F)c1)CC2 | -2%[5.79 µM]
CCC(c1cccs1)N1C(=O)[C@H]2CN(S(=O)(=O)c3ccc(F)c(C)c3)C[C@H]2C1=O (some centres undefined) | 5%
COc1cc(CNc2ccc3[nH]c(=O)[nH]c3c2)cc(Cl)c1OCc1ccccc1F | -17%
SMILES | Pf Dd2 growth
CCn1nccc1C(=O)NC1CCCN(c2cc(N(C)C)ncn2)C1 (centres undefined) | 7%[5.79 µM]
COc1ccc(C2(C(=O)N(C)Cc3ccc(F)cc3)CCOCC2)cc1 | 3%
O=C(NCC(c1cccnc1)N1CCCCC1)c1cn2c(n1)CNCC2 (centres undefined) | 9%
COc1ccc(NC(=O)[C@@H]2C[C@@H](c3ccc(F)cc3)N(Cc3ccccc3)C2)cc1OC | 10µM*
CCOc1ccc(N(C(=O)Cn2nnc3ccccc32)C(C(=O)NCc2ccccc2)c2ccc(OC)cc2)cc1 (centres undefined) | -22%
O=S(=O)(NC[C@H]1O[C@@H](CO)[C@@H](O)[C@H]1N1CCOCC1)c1cccs1 | 12%[44.1 µM]
COCCCNC(=O)CSc1nc2cc(OC)c(OC)cc2c2nc(-c3ccccc3)nn12 | -22%
Cc1ccc(Cn2c(C3CCN(C(=O)c4ccccc4Cl)CC3)n[nH]c2=O)cc1 | -19%
Cc1ccc(S(=O)(=O)c2cn(Cc3ccccc3)c3cc(N4CCOCC4)c(F)cc3c2=O)cc1 | 7.9µM*
Cc1ccsc1C(=O)N1CCC2(CC1)N(c1ccccc1)C(=O)CS2(=O)=O | -24%
O=C1COC[C@H]([C@H](O)c2ccc(NS(=O)(=O)c3ccc(F)cc3)cc2)N1 | -3%[44.1 µM]
CCc1ccc(N2CC(c3noc(-c4ccc(OC)c(F)c4)n3)CC2=O)cc1 (centres undefined) | 9%
COCC(=O)N[C@@H]1CN(S(C)(=O)=O)C[C@H]1CN(C)C | 12%
CCN1CCN(c2cc(C)c3cc(NC(=O)/C=C/c4cccc(Cl)c4)ccc3n2)CC1 | 3.2µM*
O=C(O)C1CCc2nnc(C3CCCN(C(=O)c4ccc(C(F)(F)F)cc4)C3)n21 (centres undefined) | 4%
CC(C)(C)OC(=O)N1CCC(c2c(C(=O)Nc3cccc(C(F)(F)F)c3)cnn2-c2ccc(F)cc2F)CC1 | 11µM*
Cc1sc2cc(C(=O)NC(C)C)[nH]c2c1CN1CCCCC1 | i
CCNC(=O)N1CCc2nc(N3CCN(C)CC3)sc2C1 | 16%
CC(C)C(=O)N1CCCCCCNC(=O)[C@@H]2C[C@@H](C(=O)N3CCN(c4ccccn4)CC3)C[C@@H]21 | -21%
Cn1ccnc1C(=O)N1CCCN(C(=O)C2CC2)c2ccccc21 | 8%
CCC(CC)C(=O)N1CCC2(CC1)C(=O)N(C)c1ccccc12 | i
O=C(C1CC1)N1CCC(Cc2nncn2-c2ccccc2)C1 (centres undefined) | -10%
CCn1ccc(C(=O)NCCc2noc(-c3ccncc3)n2)n1 | i
COc1cc(NC(=O)CCCN2C(=O)CCn3nc(-c4cn(C)c5ccccc45)cc32)cc(OC)c1 | 7.9µM*
CCOC(=O)c1ccc(N2C(=O)c3[nH]nc(-c4ccc(C)cc4)c3C2c2cccc(F)c2)cc1 (centres undefined) | 5µM*
SMILES | Pf Dd2 growth
CC(=O)Nc1ccc(C2(C(=O)NCc3ccc(F)cc3F)CCCCC2)cc1 | 4%
CN(C)c1ccc(CN(C)C2CCOc3ccccc32)cc1 (centres undefined) | -20%[44.1 µM]
CCOc1cccc(-c2nc(C(=O)Nc3ccc(OC)cc3)cs2)c1 | 24%
Cc1nn(Cc2ccccc2)c(C)c1[C@@H]1C=C[C@@H](NC(=O)CCC(=O)O)C1 | -8%[44.1 µM]
COc1ccc(OC2CN(S(=O)(=O)c3c(C)noc3C)C2)cc1 | 10%
O=C(c1ccncc1)N1CCC(Oc2ccccc2-c2nc(-c3ccccc3)no2)C1 (centres undefined) | -12%
CC(C)C1CN(c2cncc(C(=O)N3CCCC3)n2)CCC(=O)N1CC1CC1 (centres undefined) | -14%
O=C(NCC1CC1)c1cn(C2CN(S(=O)(=O)c3cccc(F)c3)C2)nn1 | -8%
COc1ccc(-c2cc(-c3ccc(N4CCOCC4)nc3)cn3cncc23)cc1 | 0.79µM*
O=C(NCC1CN(Cc2ccncc2Cl)CC12CN(c1ccccc1)C2)c1ccccc1 (centres undefined) | -3%
COc1ccccc1N1CCN(C(=O)c2cc3ccc4ccc(C)[nH]c4c3n2)CC1 | 13µM*
Cc1c(CO)cccc1NC(=O)c1ccc(CN2CCCC(C)C2)cc1 (centres undefined) | -8%
CCC(=O)N1CCc2cc(Br)cc(S(=O)(=O)CCC(=O)Nc3ccc(CC)cc3)c21 | -5%
COc1ccc(C(=O)N[C@@H]2C=C[C@@H](c3c(C)nn(-c4ccccc4)c3C)C2)cc1 | -24%[44.1 µM]
Cc1c(Cl)cccc1NC(=O)Cn1cccc1-c1nc(-c2ccc(F)cc2)no1 | 87%
Cc1ccc(CNC(=O)N2C[C@@H](F)C[C@H]2C(=O)N2CCCCC2)cc1 | i
CNC(=O)[C@H]1C[C@H](Oc2ccccc2)CN1C(=O)Nc1ccc2c(c1)OCCO2 | 1%
CNC(=O)[C@@H]1CN(C(=O)c2cscn2)C[C@H]1c1nc(COC)no1 | 20%
